Hit rate of the full screen: of about 320,000 compounds, about 1,000 (0.31%) were called active.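 The calls were made as follows: active = activation above the mean of all tested compounds plus 3 SD, cutoff set per screening run (cut at about 20% in these data); inactive = the rest.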 The list comes from a sample in which actives are over-represented; it also holds similar structures and randomly drawn compounds.
target: Oxytocin receptor (Homo sapiens) (UniProt P30559); test: human OXTR agonists, primary screen, fluorescence, CHO-OTR cells, Fluo-8 calcium (AID 2435); conditions: Fluo-8 calcium fluorescence, at 3 µM, hits give high values, normalized: DMSO 0%, oxytocin 100%;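 also: peak over basal fluorescence ratio from a 100 s FLIPR kinetic read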
Sequence (P30559 whole entry, looked up): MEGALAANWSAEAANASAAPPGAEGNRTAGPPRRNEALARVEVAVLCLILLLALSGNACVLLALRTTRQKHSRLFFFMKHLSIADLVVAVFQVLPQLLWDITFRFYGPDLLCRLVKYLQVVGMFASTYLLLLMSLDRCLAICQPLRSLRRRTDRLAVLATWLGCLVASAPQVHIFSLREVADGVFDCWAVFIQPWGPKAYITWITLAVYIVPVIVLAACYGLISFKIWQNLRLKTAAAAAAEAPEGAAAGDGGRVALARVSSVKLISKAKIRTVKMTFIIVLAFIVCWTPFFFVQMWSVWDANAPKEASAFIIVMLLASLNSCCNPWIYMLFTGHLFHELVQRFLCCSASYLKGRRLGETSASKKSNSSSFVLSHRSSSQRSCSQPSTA

| Structure (SMILES) | activation |
| --- | --- |
| CCc1ccc(NC(=O)Cn2nnc(C(=O)NCc3ccc(OC)cc3)c2N)cc1 | 0.62% (inactive) |
| CC(=O)c1ccc(NC(=S)NC(=O)CC(C)C)cc1 | -2.1% (inactive) |
| CN(c1ccccc1)c1ccc(/C=c2\s/c(=C(/C#N)C(=O)C(C)(C)C)n(Cc3ccco3)c2=O)cc1 | 20.3% (active) |
| O=C(COc1ccc(Cl)cc1)NC(=S)Nc1ccccc1N1CCOCC1 | -0.94% (inactive) |
| CCc1ccc(-c2nn(-c3ccccc3C)cc2C(=O)N2CCN(C3CCS(=O)(=O)C3)CC2)cc1 (stereo not drawn) | 2.09% (inactive) |
| CN(CC(=O)Nc1ccc(OC(F)(F)F)cc1)C(=O)C1CCC1 | 3.13% (inactive) |
| Cc1ccccc1NC(=S)NC(=O)Cc1ccc(Cl)cc1 | 28% (active) |
| CN(CCc1ccccc1)C(=O)c1cccc(NC(=O)Cc2ccc([N+](=O)[O-])cc2)c1 | 13.1% (inactive) |
| Cc1c(Br)c([N+](=O)[O-])nn1CC(=O)Nc1sc2c(c1C(=O)OC(C)C)CCC(C)C2 (stereo not drawn) | 0.81% (inactive) |
| CCc1noc(C)c1C(=O)NNC(=O)c1ccc(F)cc1 | 0.43% (inactive) |
| Oc1ccc2ccc3cccc[n+]3c2c1 | 65.3% (active) |
| O=C(CCc1ccccc1)Nc1ncc([N+](=O)[O-])s1 | 12.4% (inactive) |
| CCCc1nc2c(c(=O)c3ccccc3n2C)c(=O)n1C1CCCCCC1 | 52.1% (active) |
| COCCn1c(N)c(NCc2ccccc2)c(=O)[nH]c1=O | 0.2% (inactive) |
| CCOc1ccc(S(=O)(=O)Nc2ccc(S(=O)(=O)Nc3cc(OC)ccc3OC)cc2)cc1 | 5.31% (inactive) |
| c1ccc(-c2cc3c(NCC4COc5ccccc5O4)ncnc3s2)cc1 (stereo not drawn) | -2.32% (inactive) |
| CC(C)(c1ccccc1)c1ccc(OCCN)cc1 | 20.2% (active) |
| Cc1cc(C(=O)NC2CCN(Cc3ccccc3)CC2)n[nH]1 | 0.51% (inactive) |
| COCCC(=O)Nc1ccc2c(c1)CN(C(=O)CCOC)CC2 | 0.4% (inactive) |
| Cc1nc(-c2ccc(Cl)cc2)sc1C1(C)CC(c2ccccc2F)=NO1 (stereo not drawn) | -0.58% (inactive) |

| Structure (SMILES) | activation |
| --- | --- |
| CN(C)c1ccc(C=C2C(=O)OC3(CCCC3)OC2=O)cc1 | 3.44% (inactive) |
| O=C(/C=C/c1ccc2c(c1)OCCO2)c1ccc(O)cc1 | 1.57% (inactive) |
| COc1cc(NC(=O)CN2C(=O)NC(C)(c3ccc(OC(F)F)cc3)C2=O)cc(OC)c1OC (stereo not drawn) | 2.87% (inactive) |
| CC1CCN(CCC(=O)Nc2ccccc2)CC1 | -0.16% (inactive) |
| O=C(CCCN1C(=O)CCC1=O)Nc1ccc(Cl)c(C(F)(F)F)c1 | 6.54% (inactive) |
| CSc1nnc(SCc2nc3sc(C(=O)O)c(C)c3c(=O)[nH]2)s1 | 6.08% (inactive) |
| Cc1csc2nc(O)c(C(=O)NCCN3CCOCC3)c(=O)n12 | 0.15% (inactive) |
| COc1ccc(C(=O)NC2CCN(C(=S)NCCc3ccccc3)CC2)cc1 | -0.97% (inactive) |
| CC1(C)C2CC[C@]3(C)C(CC=C4[C@@H]5C[C@@](C)(CO)CC[C@]5(C(=O)O)CC[C@]43C)[C@@]2(C)CC[C@@H]1O (stereo partly drawn) | 0.42% (inactive) |
| C[C@@H]1O[C@@H](OC[C@H]2O[C@@H](Oc3c(-c4ccc(O)cc4)oc4cc(O)cc(O)c4c3=O)[C@H](O)[C@@H](O)[C@@H]2O)[C@H](O)[C@H](O)[C@H]1O | -0.01% (inactive) |
| O=C(Nc1ccc(-n2ccnc2P(=O)(O)c2ccccc2)cc1)c1ccccc1Br | -0.12% (inactive) |
| Cc1ccc(OS(=O)Nc2cccc3nccnc23)cc1 (stereo not drawn) | 0.23% (inactive) |
| CCOc1ccc(Cn2nnc(C(=O)NCc3ccccc3)c2N)cc1 | 32% (active) |
| Cc1ccc(NC(=S)NC(=O)c2ccc(-c3ccccc3)cc2)cc1 | 1.22% (inactive) |
| Cc1ccccc1CSc1nnc(-c2ccccc2)c(=O)[nH]1 | 0.69% (inactive) |
| Cc1nc(CC(=O)NNS(=O)(=O)c2ccc(F)c(Cl)c2)cs1 | -0.41% (inactive) |
| CC(C)C(=O)Nc1cccc(NC(=S)NC(=O)C(c2ccccc2)c2ccccc2)c1 | 4.03% (inactive) |
| O=C(CNC(=O)c1ccccc1)Oc1ccc([N+](=O)[O-])cc1 | 2.42% (inactive) |
| Cc1onc(-c2c(Cl)cccc2Cl)c1C(=O)NNC(=O)c1c(-c2c(Cl)cccc2Cl)noc1C | -1.38% (inactive) |
| NC(=O)c1ccsc1NC(=O)COC(=O)COc1ccc(C=O)cc1 | 16.4% (inactive) |

| Structure (SMILES) | activation |
| --- | --- |
| Cc1ccc(NC(=O)C(CC(=O)O)C2CCCO2)c(C)c1 (stereo not drawn) | -0.43% (inactive) |
| Cc1cc(NC(=O)CCN2CCN(Cc3ccccc3)CC2)ccc1Br | 23.2% (active) |
| COc1cc(NC(=O)CSC(=S)N2CCCC2)c(OC)cc1Cl | -1.55% (inactive) |
| COc1ccc(N2C(=O)c3cccc4cccc(c34)C2=O)nn1 | -0.24% (inactive) |
| O=C(Cc1ccc(Cl)cc1)NC(=S)Nc1ccccc1O | 55.4% (active) |
| CC(=O)Oc1ccccc1C(=O)Nc1ncc([N+](=O)[O-])s1 | 20% (active) |
| COc1cc(/C=C(\C#N)c2nc3c(s2)CC(C)CC3)ccc1O (stereo not drawn) | 12.7% (inactive) |
| COCC(C)NC(=O)CSc1nc2nn(-c3ccccc3)c(=O)c-2c2n1CCCCC2 (stereo not drawn) | -0.74% (inactive) |
| COc1ccc(OC)c(C(C)NC(=S)Nc2ccc(S(=O)(=O)Nc3ncccn3)cc2)c1 (stereo not drawn) | -0.31% (inactive) |
| COC(=O)Cc1ccc(NC(=S)NCc2ccc(Cl)cc2)cc1 | 7.5% (inactive) |
| CC1(C)Oc2ccc3ccc(=O)oc3c2/C(=N/O)C1=O | -0.3% (inactive) |
| COc1cc(/C=C2/SC(=S)N(Cc3ccccc3)C2=O)cc(OC)c1O | 23.8% (active) |
| O=C(NCCCc1ccccc1)C(=O)NCC1OCCN1S(=O)(=O)c1ccccc1 (stereo not drawn) | -0.3% (inactive) |
| CN(C)S(=O)(=O)c1ccc(Oc2ccc(S(=O)(=O)N(C)C)cc2)cc1 | 23.4% (active) |
| COc1ccc(/C=C2\SC(=S)N(CCCC(=O)NC3CCCC3)C2=O)cc1OC | -1.19% (inactive) |
| O=C(NC1CC1)C1=C[C@H](c2c[nH]c3ccccc23)C[C@H](OCc2ccc(CO)cc2)O1 | -0.84% (inactive) |
| O=C(c1ccco1)N1CCN(C(=O)C2CC(c3ccc(F)cc3)=NO2)CC1 (stereo not drawn) | 38.1% (active) |
| CCOC(=O)N1CCN(CCC(=O)Nc2ccccc2)CC1 | -0.17% (inactive) |

From PubChem BioAssay AID2435 (The Scripps Research Institute Molecular Screening Center, 2010)
